Source: the supplement of paper PMC12494721
Structures can show the parent of a compound that is named as a salt.

Tests used:
Conditions in all cases: 20 µM; incubation time: 27 h, anaerobic, 37 °C;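 for the amine columns active = adjusted P below 0.05 in both replicates with a change the same way and a mean fold change under 0.8 or over 1.25; inactive = the rest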
[1] = test system: Clostridium sporogenes DSM 1664; assay: growth (OD595) fold change vs plate DMSO controls (fold change (ratio)); higher = more growth
In short: (§1)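 The reported measure is growth: the fold change against the median of DMSO controls on the plate. Absorbance at 595 nm from anaerobic 96-well mGAM cultures grown for 27 h at 37 °C was blank-subtracted, corrected for background with 20 µM compound solutions in water, and converted to OD with a calibration factor of 5. Fold changes above 1.5 appear as NA, and values are the mean of 2 biological replicates.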

Escherichia coli IAI1 [2] = assay: as above
In short: as §1

[3] = test system: Klebsiella aerogenes DSM 30053; assay: as above
In short: as §1

[4] = test system: Ruminococcus gnavus DSM 108212; assay: as above
In short: as §1

[5] = test system: Klebsiella aerogenes DSM 30053; assay: fold change of Histamine concentration vs plate DMSO controls (fold change (ratio)); higher = more amine produced, active = hit call of the paper (significant change in both replicates, either direction)
In short: (§2)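 Using LC–triple-quadrupole MS with dynamic MRM, amines were quantified against external calibration curves and corrected for drift within each batch. Samples were whole anaerobic mGAM cultures of four gut strains, grown 27 h at 37 °C from OD 0.1 before 1:1 dilution, extracted with cold acetonitrile/methanol containing 0.1% formic acid and centrifuged. Compounds were present at 20 µM final (sweeteners at 50 µM final). The numbers are fold changes versus plate DMSO controls, each the mean of 2 biological replicates.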

[6] = test system: Clostridium sporogenes DSM 1664; assay: fold change of Tryptamine concentration vs plate DMSO controls (fold change (ratio)); higher = more amine produced, active = hit call of the paper (significant change in both replicates, either direction)
In short: as §2

[7] = test system: Ruminococcus gnavus DSM 108212; assay: as above
In short: as §2

Escherichia coli IAI1 [8] = assay: fold change of Putrescine concentration vs plate DMSO controls (fold change (ratio)); higher = more amine produced, active = hit call of the paper (significant change in both replicates, either direction)
In short: as §2

[9] = test system: Klebsiella aerogenes DSM 30053; assay: as above
In short: as §2

Escherichia coli IAI1 [10] = assay: fold change of Cadaverine concentration vs plate DMSO controls (fold change (ratio)); higher = more amine produced, active = hit call of the paper (significant change in both replicates, either direction)
In short: as §2

[11] = test system: Klebsiella aerogenes DSM 30053; assay: as above
In short: as §2

[12] = test system: Ruminococcus gnavus DSM 108212; assay: fold change of 2-Phenylethylamine concentration vs plate DMSO controls (fold change (ratio)); higher = more amine produced, active = hit call of the paper (significant change in both replicates, either direction)
In short: as §2

| Structure (SMILES) | growth [1] | growth (Escherichia coli IAI1 [2]) | growth [3] | growth [4] | fold change of Histamine concentration [5] | fold change of Tryptamine concentration [6] | fold change of Tryptamine concentration [7] | fold change of Putrescine concentration (Escherichia coli IAI1 [8]) | fold change of Putrescine concentration [9] | fold change of Cadaverine concentration (Escherichia coli IAI1 [10]) | fold change of Cadaverine concentration [11] | fold change of 2-Phenylethylamine concentration [12] |
| --- | --- | --- | --- | --- | --- | --- | --- | --- | --- | --- | --- | --- |
| CCCC[N+]1(C)[C@@H]2C[C@@H](OC(=O)[C@H](CO)c3ccccc3)C[C@H]1[C@@H]1O[C@@H]12 (stereo not given in full) [N-Butylscopolammonium bromide] | 0.954 | 1.22 | 0.974 | 1.06 | 1.03 (inactive) | 0.921 (inactive) | 0.946 (inactive) | 1.27 (inactive) | 1.01 (inactive) | 0.975 (inactive) | 0.99 (inactive) | 0.913 (inactive) |
| Cc1ccccc1[N+](=O)[O-] [2-Nitrotoluene] | 0.884 | 0.993 | 0.968 | 0.984 | 0.994 (inactive) | 0.993 (inactive) | 0.981 (inactive) | 0.996 (inactive) | 1.01 (inactive) | 1.01 (inactive) | 0.993 (inactive) | 0.978 (inactive) |
| S=C(NC1CCCCC1)N1CCC(c2cnc[nH]2)CC1 [Thioperamide maleate] | 0.957 | 1.03 | 1.02 | 1.03 | 1.07 (inactive) | 1.05 (inactive) | 1.02 (inactive) | 0.98 (inactive) | 1.02 (inactive) | 0.951 (inactive) | 0.987 (inactive) | 1.01 (inactive) |
| CC(Cc1ccc(O)cc1)NCC(O)c1cc(O)cc(O)c1 (stereo not given) [Fenoterol hydrobromide] | 1 | 1 | 1.01 | 1.21 | 1.06 (inactive) | 0.982 (inactive) | 1.04 (inactive) | 1.02 (inactive) | 1.04 (inactive) | 0.983 (inactive) | 0.991 (inactive) | 1.04 (inactive) |
| CC(C)=CC1C(C(=O)OCc2cccc(Oc3ccccc3)c2)C1(C)C (stereo not given) [Phenothrin] | 0.963 | 1.02 | 1.05 | 1.06 | 0.924 (inactive) | 1.02 (inactive) | 1.05 (inactive) | 1.07 (inactive) | 1.02 (inactive) | 1.03 (inactive) | 1.01 (inactive) | 1.06 (inactive) |
| CCNC(=O)NC(=O)/C(C#N)=N/OC | 1.09 | 1.08 | 1 | 1.05 | 0.937 (inactive) | 0.956 (inactive) | 1 (inactive) | 1.05 (inactive) | 1.02 (inactive) | 1.06 (inactive) | 1.02 (inactive) | 1.02 (inactive) |
| Nc1nc(N)nc(NC2CC2)n1 [Cyromazine] | 1.07 | 1.02 | 1.01 | 1.03 | 0.979 (inactive) | 1.02 (inactive) | 0.995 (inactive) | 1.02 (inactive) | 1.03 (inactive) | 0.979 (inactive) | 1 (inactive) | 1 (inactive) |
| CC(C)(C)NCC(O)c1cc(Cl)c(N)c(Cl)c1 (stereo not given) [Clenbuterol hydrochloride] | 1.03 | 1.02 | 1.01 | 1.13 | 0.983 (inactive) | 0.986 (inactive) | 1.02 (inactive) | 0.991 (inactive) | 0.983 (inactive) | 0.987 (inactive) | 1 (inactive) | 1.02 (inactive) |
| CCCSP(=O)(OCC)Oc1ccc(Br)cc1Cl (stereo not given) | 0.919 | 0.968 | 1.03 | 0.964 | 1.01 (inactive) | 1.03 (inactive) | 0.941 (inactive) | 1 (inactive) | 1.02 (inactive) | 1.03 (inactive) | 0.995 (inactive) | 0.9 (inactive) |
| CC1(C)C(C(=O)OC(C#N)c2cccc(Oc3ccccc3)c2)C1(C)C (stereo not given) | 0.931 | 1.02 | 1.01 | 1.15 | 1 (inactive) | 1.06 (inactive) | 1.17 (inactive) | 0.937 (inactive) | 0.987 (inactive) | 0.982 (inactive) | 1 (inactive) | 1.25 (inactive) |
| O=C(O)COc1ccc(Cl)cc1Cl | 0.956 | 1.01 | 1.07 | 1.22 | 0.958 (inactive) | 1.02 (inactive) | 0.967 (inactive) | 1 (inactive) | 1 (inactive) | 0.996 (inactive) | 1.01 (inactive) | 0.929 (inactive) |
| CC1(C)CON(Cc2ccccc2Cl)C1=O | 0.972 | 0.994 | 0.994 | 0.976 | 1.02 (inactive) | 1.02 (inactive) | 1.01 (inactive) | 1.01 (inactive) | 1 (inactive) | 1.02 (inactive) | 0.986 (inactive) | 0.993 (inactive) |
| CC(Oc1ccc(Oc2nc3ccc(Cl)cc3o2)cc1)C(=O)O (racemic) | 1.06 | 1.04 | 1.02 | 1.01 | 0.989 (inactive) | 1 (inactive) | 1 (inactive) | 1.03 (inactive) | 1.01 (inactive) | 0.937 (inactive) | 1.02 (inactive) | 1.01 (inactive) |
| COc1cc([C@@H]2c3cc4c(cc3[C@H](O)[C@H]3COC(=O)[C@H]23)OCO4)cc(OC)c1OC [Podophyllotoxin] | 1.13 | 1.18 | 1.14 | 0.888 | 0.958 (inactive) | 1.01 (inactive) | 1.03 (inactive) | 1.06 (inactive) | 1.02 (inactive) | 0.931 (inactive) | 1.02 (inactive) | 1.02 (inactive) |
| CCOP(=S)(OCC)Oc1cc(C)nc(C(C)C)n1 | 0.996 | 1.01 | 0.998 | 1.15 | 1.04 (inactive) | 1.03 (inactive) | 0.997 (inactive) | 1 (inactive) | 1 (inactive) | 1.01 (inactive) | 1 (inactive) | 1 (inactive) |
